Rows were chosen to be rich in hits. Some 4.1% of all compounds tested hit in one or more screens of this group.
DAX1 inh-1 = DAX1 (NR0B1) inhibitors, primary screen, cell-based, HEK293, Gal4-DAX1, luciferase luminescence; AID 504766, 2011; HEK293 Gal4-DAX1 luciferase reporter; hit rate 0.99% among 340,000; Nuclear receptor subfamily 0 group B member 1 (Homo sapiens), P51843; inhibition, % at 6.75 µM;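 active = inhibition above the mean over all tested compounds plus 3 SD, cut at about 4.2% in these data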;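 note: 0% = DAX1-transfected cells with DMSO and 100% = empty-vector control cells with DMSO; inhibition shows as a rise in luminescence from relieved DAX1 repression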
DAX1 inh-2 = DAX1 (NR0B1) inhibitors on StAR promoter, primary screen, cell-based, luminescence, SF-1 (NR5A1), full-length DAX-1. HEK293T StAR-luciferase reporter, SF-1/DAX-1 repression relief. inhibition, % at 6.8 µM. AID 652010, 2013. hit rate 1.1% among 370,000;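 active = inhibition above the mean over all tested compounds plus 3 SD, cut at about 3.6% in these data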;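 note: 0% = DAX-1 cells with DMSO and 100% = cells lacking DAX-1 with DMSO; higher inhibition means more luminescence from relief of DAX-1 repression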
hcDAF-12 act = H. contortus DAF-12 nuclear receptor activators, primary screen, cell-based, luminescence, HEK293, lit1-tk-luc reporter | HEK293 hcDAF-12 lit1-tk-luc reporter; 0% DMSO, 100% Δ7-dafachronic acid | activation, % at 6.8 µM | hit rate 1.4% among 370,000;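 active = activation above the mean of all tested compounds plus 3 SD, cut at about 5.5% in these data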;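 note: 100% = response to 3 µM Δ7-dafachronic acid high control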
ssDAF12 agonist = S. stercoralis DAF-12 nuclear receptor activators, primary screen, cell-based, luminescence, HEK293, GRIP1 co-expression, lit1-tk-luc. hit rate 1% among 370,000. activation, % at 6.8 µM. AID 652126, 2013. Nuclear hormone receptor DAF-12 (Strongyloides stercoralis). HEK293 ssDAF-12/GRIP1 lit1-tk-luc reporter; % of 3 µM dafachronic acid response;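 active = activation above the mean over all tested compounds plus 3 SD, cut at about 0.9% in these data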;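 note: 0% = DMSO-only wells and 100% = 3 µM delta7-dafachronic acid wells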
hgDAF-12 ag = H. glycines DAF-12 receptor agonists, primary screen, cell-based, luminescence, HEK293, GAL4 fusion, UAS-luciferase | Nuclear hormone receptor DAF-12 (Heterodera glycines), GAL4 fusion | HEK293 GAL4-hgDAF12 UAS-luciferase reporter, agonist luminescence; normalized to butyrate control | activation, % at 6.8 µM | hit rate 1.8% among 370,000;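 active = activation above a cutoff set at the mean of all screened compounds plus 3 SD, cut at about 10% in these data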;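 note: 0% = DMSO wells and 100% = sodium butyrate wells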
hgDAF12 conf = H. glycines DAF-12 receptor agonists, confirmation, cell-based, luminescence, HEK293, GAL4-LBD fusion; AID 743050, 2013; shares compounds with hgDAF-12 ag; activation, % at 6.8 µM; hit rate 80% among 3,300; HEK293 GAL4-hgDAF12 luciferase reporter, agonist mode; percent of butyrate response;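 active = mean activation over triplicate wells above the hit cutoff derived from the earlier primary screen, cut at about 11% in these data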;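 note: 0% = DMSO low control and 100% = 2 mM sodium butyrate high control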
LXR ag 2 = LXR agonists, Gal4 luciferase reporter, confirmation, counter-screen for hgDAF-12 agonist project, cell-based, luminescence, HEK293, H. glycines campaign. activation, % at 6.8 µM. 24 h. 3,300 tested, under 10 active. shares compounds with hgDAF-12 ag;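 active = mean activation of the triplicate above a set limit carried over from the primary screen, none filed active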
Target sequence (P55055 whole entry, looked up, the tested form may be a part): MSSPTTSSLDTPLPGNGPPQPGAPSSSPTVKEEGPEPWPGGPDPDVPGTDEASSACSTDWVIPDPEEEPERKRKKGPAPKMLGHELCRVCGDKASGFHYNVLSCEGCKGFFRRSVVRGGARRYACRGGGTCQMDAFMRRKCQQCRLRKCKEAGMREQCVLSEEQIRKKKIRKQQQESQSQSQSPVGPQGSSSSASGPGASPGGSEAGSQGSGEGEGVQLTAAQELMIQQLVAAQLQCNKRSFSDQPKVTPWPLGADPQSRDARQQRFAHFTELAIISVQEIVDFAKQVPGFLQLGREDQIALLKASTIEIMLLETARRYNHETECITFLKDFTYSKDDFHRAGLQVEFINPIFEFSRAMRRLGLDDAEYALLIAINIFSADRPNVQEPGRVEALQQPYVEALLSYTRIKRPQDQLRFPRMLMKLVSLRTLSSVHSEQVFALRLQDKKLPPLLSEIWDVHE
An asterisk follows results filed as active.

Screening O=C(Nc1cccc(O)c1)c1ccc(C(F)(F)F)cc1 returned DAX1 inh-1 2, DAX1 inh-2 2, hcDAF-12 act 4, ssDAF12 agonist 0, hgDAF-12 ag 14*, hgDAF12 conf 13* and LXR ag 2 1.
Screening CNc1nc(-c2ccc3c(c2)CCN3C(=O)c2ccccc2C)cs1 returned DAX1 inh-1 1, DAX1 inh-2 1, hcDAF-12 act 1, ssDAF12 agonist 0, hgDAF-12 ag 21*, hgDAF12 conf 15* and LXR ag 2 0.
O=C(OCCCN1CCC2(CCC(c3ccccc3)CC2)C1=O)c1ccccc1 (centres undefined) was read as DAX1 inh-2 0, hcDAF-12 act -1, ssDAF12 agonist -1 and hgDAF-12 ag 4.
For C[C@@H]1CCN(C2CC2)S(=O)(=O)c2c(cccc2N2CCC[C@@H]2C)O1 the results were DAX1 inh-2 -2, hcDAF-12 act -1, ssDAF12 agonist -1 and hgDAF-12 ag -1.
`COc1ccc(/C=C2\SC(=O)N(CCCC(=O)Nc3ccc(C(=O)O)cc3)C2=O)cc1` gave DAX1 inh-1 -5, DAX1 inh-2 -7, hcDAF-12 act -9, ssDAF12 agonist -4 and hgDAF-12 ag -21.
`Cc1ccccc1/C=C\c1nc2ccccc2c(=O)[nH]1` gave DAX1 inh-1 2, DAX1 inh-2 3, hcDAF-12 act 2, ssDAF12 agonist 1.3*, hgDAF-12 ag 15*, hgDAF12 conf 20* and LXR ag 2 1.
Screening NC(=NCCc1c[nH]c2ccccc12)NC(=O)OCc1ccccc1 returned DAX1 inh-2 -1, hcDAF-12 act -1, ssDAF12 agonist -1 and hgDAF-12 ag -3.
Screening CCC1(c2ccc(F)cc2)NC(=O)N(CC(=O)Nc2ccc(-c3nc4ccc(C)cc4s3)cc2)C1=O (centres undefined) returned DAX1 inh-1 1, DAX1 inh-2 3.8*, hcDAF-12 act 5, ssDAF12 agonist 1, hgDAF-12 ag 20*, hgDAF12 conf 16* and LXR ag 2 1.
For Cc1ccc(CONC(=O)c2ccccc2)cc1 the results were DAX1 inh-1 4, DAX1 inh-2 2, hcDAF-12 act 0, ssDAF12 agonist 0, hgDAF-12 ag 15*, hgDAF12 conf 11* and LXR ag 2 0.
`COc1ccc(-c2noc(C3CCCN(C(=O)Nc4ccc5c(c4)OCO5)C3)n2)cc1` (centres undefined) gave DAX1 inh-2 0, hcDAF-12 act 0, ssDAF12 agonist -1 and hgDAF-12 ag 9.
Screening CC1(C)C=C2C(N(CC3CC3)C(=N)N2C(=O)OCc2ccccc2)n2c(=O)n(-c3ccccc3)c(=O)n21 (centres undefined) returned hcDAF-12 act 1, ssDAF12 agonist -1 and hgDAF-12 ag -1.
CCOC(=O)/C=C/c1cccc(C)c1O was read as DAX1 inh-2 4.5*, hcDAF-12 act 1, ssDAF12 agonist 0, hgDAF-12 ag 14*, hgDAF12 conf 12* and LXR ag 2 0.
For COC(=O)c1ccc(Cn2ccc3ccc(-c4ccc5ccn(C(=O)c6ccc(C)cc6)c5c4)cc32)cc1 the results were DAX1 inh-2 0, hcDAF-12 act 3, ssDAF12 agonist 0 and hgDAF-12 ag -2.
`CC(=O)C1=C(C)N(Cc2ccc(F)cc2)C(=S)NC1c1cccc(Cl)c1` (centres undefined) gave DAX1 inh-2 -1, hcDAF-12 act -1, ssDAF12 agonist -1 and hgDAF-12 ag 0.
For CCc1ccc(C(=O)CN2CCSC2=N)cc1 the results were DAX1 inh-1 2, DAX1 inh-2 3, hcDAF-12 act 5.6*, ssDAF12 agonist 1, hgDAF-12 ag 20*, hgDAF12 conf 17* and LXR ag 2 1.
Screening COC(=O)c1cc2c(c3c4cc(F)ccc4n(S(=O)(=O)c4ccccc4)c13)C(=O)N(Cc1ccc(N(C)C)cc1)C2 returned DAX1 inh-2 1, hcDAF-12 act 1, ssDAF12 agonist 0 and hgDAF-12 ag 0.
Screening CCN(CC)c1ccc2cc(C(=O)Nc3ccccn3)c(=O)oc2c1 returned DAX1 inh-1 2, DAX1 inh-2 3, hcDAF-12 act 5, ssDAF12 agonist 1, hgDAF-12 ag 14*, hgDAF12 conf 18* and LXR ag 2 1.
`O=C(CN(C(=O)CNS(=O)(=O)c1ccccc1)c1ccc2c(c1)OCCO2)NCc1ccco1` gave DAX1 inh-1 2, DAX1 inh-2 0, hcDAF-12 act -1, ssDAF12 agonist -1, hgDAF-12 ag 15*, hgDAF12 conf 1 and LXR ag 2 0.
For Cc1[nH]c2ccccc2c1/C=N/NC(=O)c1cccs1 the results were DAX1 inh-1 7.9*, DAX1 inh-2 2, hcDAF-12 act 6.1*, ssDAF12 agonist 0.9*, hgDAF-12 ag 14*, hgDAF12 conf 5 and LXR ag 2 0.
`O=C(Nc1ccc2nc3ccccc3nc2c1)c1ccc(Br)cc1` gave DAX1 inh-1 -1, DAX1 inh-2 0, hcDAF-12 act -2, ssDAF12 agonist -2 and hgDAF-12 ag 0.
CC(C)(C)OC(=O)N1c2ccccc2[C@]2(N3CCCC3)C[C@H](C(=O)O)N(C(=O)OC(C)(C)C)[C@H]12 was read as DAX1 inh-2 0, hcDAF-12 act 0, ssDAF12 agonist -1 and hgDAF-12 ag 5.
For Fc1cccc(Cl)c1CN1CCN(c2nc3ccccc3s2)CC1 the results were DAX1 inh-1 4, DAX1 inh-2 3, hcDAF-12 act 6, ssDAF12 agonist 1, hgDAF-12 ag 13*, hgDAF12 conf 11* and LXR ag 2 0.
O=[N+]([O-])c1cccnc1NCCNc1ncc(C(F)(F)F)cc1Cl was read as DAX1 inh-1 3, DAX1 inh-2 2, hcDAF-12 act 2, ssDAF12 agonist 0, hgDAF-12 ag 14*, hgDAF12 conf 15* and LXR ag 2 0.
`Cc1nc2ccc(S(=O)(=O)Nc3cc(-c4nc5cccnc5s4)ccc3C)cc2s1` gave DAX1 inh-1 1, DAX1 inh-2 3, hcDAF-12 act 5, ssDAF12 agonist 0, hgDAF-12 ag 17*, hgDAF12 conf 10 and LXR ag 2 0.

High-throughput results (PubChem BioAssay)
